Hits are enriched below; roughly 3.4% of the tested compounds scored in any of these assays.
GPR151 activ: human GPR151 activation; Q8TDV0; PathHunter beta-arrestin GPR151 cells, luminescence; activation, % at 11.2 µM; hit rate 1% among 650,000; AID 1508602; in the data active = activation above about 4.9%;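 also: 0% = median of compound wells and 100% = cells with positive control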
TEAD-YAP block: TEAD-YAP interaction inhibition; hit rate 1.4% among 640,000; inhibition, % at 9.12 µM; HEK-TIYL cells, TEAD-Gal4/YAP UAS-luciferase luminescence; in the data active = inhibition above about 32%;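 also: 0% = median of test compound wells and 100% = reference inhibitor wells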
FBW7 activator: human FBW7 E3 ligase activation, primary screen; normalized activity (activation), % at 26.1 µM; hit rate 0.13% among 650,000; AlphaScreen FBW7–phospho-cyclin E peptide binding, activator screen; in the data active = normalized activity above about 1.9%;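 also: purified mutant Fbw7 with reduced substrate affinity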
Target sequence (Q969H0 whole entry, looked up): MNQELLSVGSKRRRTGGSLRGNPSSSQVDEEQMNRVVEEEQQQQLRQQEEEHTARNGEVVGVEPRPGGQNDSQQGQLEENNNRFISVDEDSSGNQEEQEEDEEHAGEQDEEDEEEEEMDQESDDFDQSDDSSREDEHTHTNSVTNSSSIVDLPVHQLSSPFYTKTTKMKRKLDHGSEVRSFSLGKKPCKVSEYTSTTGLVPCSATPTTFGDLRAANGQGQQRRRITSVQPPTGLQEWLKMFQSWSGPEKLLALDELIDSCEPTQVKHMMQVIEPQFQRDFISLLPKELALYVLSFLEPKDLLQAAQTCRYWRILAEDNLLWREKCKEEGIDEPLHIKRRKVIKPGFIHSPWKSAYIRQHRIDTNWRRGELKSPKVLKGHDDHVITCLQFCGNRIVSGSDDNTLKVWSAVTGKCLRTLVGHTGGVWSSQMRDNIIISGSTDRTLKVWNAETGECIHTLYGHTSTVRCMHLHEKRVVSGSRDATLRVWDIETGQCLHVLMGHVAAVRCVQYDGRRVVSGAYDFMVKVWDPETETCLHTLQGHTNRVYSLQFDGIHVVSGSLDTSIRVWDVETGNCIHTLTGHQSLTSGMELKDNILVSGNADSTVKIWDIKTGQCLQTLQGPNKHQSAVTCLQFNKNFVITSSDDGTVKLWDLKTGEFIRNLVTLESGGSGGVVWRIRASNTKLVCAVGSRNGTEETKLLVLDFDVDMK
MITF primary: inhibitors of human MITF; AID 1259374; hit rate 0.91% among 650,000; O75030; AlphaScreen MITF homodimerization, bead proximity signal; inhibition, % at 2.6 µM; in the data active = inhibition above about 50%;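 also: 0% = vehicle wells with protein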
MITF confirm: human MITF inhibition, confirmation | shares compounds with MITF primary | AlphaScreen MITF homodimerization, biotin/His-MITF beads | inhibition, % at 2.6 µM | hit rate 16% among 4,700 | AID 1259372;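 active = inhibition above a cutoff derived from the DMSO control wells, cut at about 28% in these data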;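 also: 0% = MITF dimer wells with DMSO only; inhibitors lower the bead chemiluminescence by keeping MITF from dimerizing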
AS interf DR: AlphaScreen optical interference, dose response counter-screen | AID 1259373 | hit rate 6% among 480 | IC50, µM | AlphaScreen optical interference counterscreen, cell-free | shares compounds with MITF primary; call rule not given here
AS interf ctr: optically interferes with AlphaScreen signal; shares compounds with MITF primary; LysRS AlphaScreen counterscreen, signal interference, triplicate; inhibition, % at 2.6 µM; hit rate 7.6% among 4,700;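 active = inhibition above a cutoff derived from the DMSO control wells, cut at about 30% in these data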
* marks the source's active call; other numbers are inactive results; . = no result shown.

SMILES	GPR151 activ	TEAD-YAP block	FBW7 activator	MITF primary	MITF confirm	AS interf ctr	others
COC(=O)Nc1ccc(SCC(=O)c2ccccc2)cc1	2	-2	0	3	.	.
CCCCN1C(=O)NC2NC(=O)NC21 (configuration not stated)	0	11	-1	94*	86*	54*
Cc1ccc2c(c1)N(CC(=O)Nc1ccc3c(c1)OCCO3)C(=O)CO2	-1	14	0	11	.	.
CCCCOCC(O)Cn1cnc2ccccc21 (configuration not stated)	-1	-3	0	55*	21	18
Cc1cc(C)cc(NC(=O)CSC2=NCCS2)c1	0	1	0	4	.	.
c1ccc(Cn2c(SCC3CCCO3)nnc2C2CCN(Cc3ccoc3)CC2)cc1 (configuration not stated)	2	-10	0	-14	.	.
COc1cc(CN2CCN(C3CCC(c4ccccc4)CC3)CC2)cc(OC)c1OC (configuration not stated)	-1	4	0	69*	6	-7
O=C(CN1CCCC1)Nc1ccccc1N1CCCCC1	-1	-2	0	62*	9	14
Cc1cccc(NCc2cccc([N+](=O)[O-])c2)c1	0	-3	0	69*	-4	-4
OC1/C(=C/c2ccc3c(c2)OCO3)Oc2ccccc21 (configuration not stated)	1	-2	0	53*	-5	-4
Cc1ccc(NC(=O)CC2NCCNC2=O)cc1C (configuration not stated)	0	-14	1	72*	7	21
CCC(=O)c1ccccc1OCCCCN1CCN(C)CC1	0	8	0	-20	.	.
O=C(O)c1cc(-c2ccco2)nc2ccccc12	4	11	0	55*	57*	18	AS interf DR=>7.6
Cc1cc(C)cc(NC(=O)CN2CCc3ccccc3C2)c1	0	3	0	69*	0	5
CC1CCN(CC(=O)Nc2ccccc2N2CCCCC2)CC1	2	5	0	17	.	.
CCn1c(-c2ccc(Cl)cc2)csc1=Nc1ccccc1	0	-28	0	25	.	.
Cc1ncc(CO)c(/C=N/NC(=S)Nc2cccc(S(=O)(=O)N(C)C)c2)c1O	0	4	0	68*	7	22
O=C(c1cccc(F)c1)N1CCN(Cc2ccccc2C(F)(F)F)CC1	0	-1	0	53*	-16	-2
CCn1c2ccccc2c2cc(CN3CCN(Cc4ccccc4[N+](=O)[O-])CC3)ccc21	-1	-8	0	65*	0	-6
Cc1cccc(OCC(=O)Nc2nnc(CSCc3ccc(Cl)cc3Cl)s2)c1	0	-1	0	6	.	.
COc1ccc(Cl)cc1NS(=O)(=O)c1ccc(OC)c(OC)c1	1	-3	0	13	.	.
Oc1ccc(-c2ccc(OCCN3CCCCC3)nc2)cc1	-1	-15	0	-5	.	.
COc1ccc(C(=O)Nc2nc3c(s2)CN(Cc2ccccc2)CC3)cc1OC	2	1	0	3	.	.
CCCCn1nnnc1SCC(=O)Nc1cccc(C(C)=O)c1	0	-4	0	68*	3	5
CCS(=O)(=O)N1CCN(Cc2cccnc2)CC1	-1	0	0	78*	11	12
SMILES	GPR151 activ	TEAD-YAP block	FBW7 activator	MITF primary	MITF confirm	AS interf ctr	others
CS(=O)(=O)N1CCN(c2ccc([N+](=O)[O-])c(N3CCN(Cc4ccccc4)CC3)c2)CC1	0	10	0	83*	-5	-3
CCNc1ccc(C(=O)OCC(=O)OC(C)(C)C)cc1[N+](=O)[O-]	0	-1	0	5	.	.
CCOC(=O)C1=C(C)N=c2s/c(=C\c3ccc(-c4ccc(Cl)c(Cl)c4)o3)c(=O)n2C1c1ccc(OC)cc1OC (configuration not stated)	0	0	0	2	.	.
Cc1ccccc1CN1CCN(C(=O)c2cccnc2)CC1	1	-7	0	61*	18	-1
CCOc1cccc2cc(-c3csc(Nc4ccccc4Cl)n3)c(=O)oc12	2	7	0	0	.	.
COc1ccccc1N1CCN(C2CCCN(Cc3ccncc3)C2)CC1 (configuration not stated)	0	7	0	6	.	.
CCOC(=O)C1=C(C)N=c2s/c(=C\c3c(C)[nH]c4ccccc34)c(=O)n2C1c1ccccc1 (configuration not stated)	3	3	0	66*	-7	-8
O=C(NCc1cccs1)C(=O)NC1CC1	0	2	0	3	.	.
COc1ccc(CN2CCC(C(=O)N3CCc4ccccc4C3)CC2)cc1	0	2	0	30	.	.
Cc1cccc(NC(=O)COc2ccc(Cl)cc2Cl)c1	-1	-24	0	-4	.	.
COc1cc(Nc2cccc(C(N)=O)c2)cc(OC)c1OC	-1	0	0	73*	3	4
Cn1cc(-c2ccc3nc(Nc4ccc(-n5cnc(N6CCOCC6)n5)cc4)ncc3c2)cn1	0	-8	0	36	.	.
O=C(CCc1ccccc1)Nc1cc(Cl)ccc1Cl	-1	-8	0	6	.	.
COc1ccccc1CN1CCN(Cc2ccc3ccccc3c2)CC1	0	6	0	78*	18	22
Cc1cc(C)cc(NC(=O)c2cc(S(=O)(=O)NCCc3ccc(Cl)cc3)ccc2F)c1	1	4	1	9	.	.
c1ccc(-n2nnnc2NCC2(N3CCCCC3)CCCCC2)cc1	-1	6	0	0	.	.
CN1CCN(Cc2cccc(Oc3ccccc3)c2)CC1	-1	2	0	26	.	.
O=C(O)c1cc([N+](=O)[O-])cc2c1-c1c(cc([N+](=O)[O-])cc1[N+](=O)[O-])/C2=C/c1ccco1	0	3	-2	62*	68*	22	AS interf DR=>6.5
c1cc(NC2CCCNC2)n2ncc(-c3ccoc3)c2n1 (configuration not stated)	1	-62	0	68*	11	17
NC1=NC(=O)/C(=C\c2ccc(-c3cccc([N+](=O)[O-])c3)o2)S1	-2	-12	0	12	.	.
CCOC(=O)N1CCN(C(=O)C2CCN(Cc3cc(OC)ccc3OC)CC2)CC1	0	3	0	41	.	.
CCOc1ccccc1CN1CCC(N2CCCCCC2)CC1	0	3	0	78*	-11	-4
O=c1c2sc(=S)n(Cc3ccco3)c2nc(SCc2ccc(F)cc2Cl)n1-c1ccc(F)cc1	-1	-5	0	3	.	.
CO[C@H]1[C@H](NC(=O)c2ccco2)c2ccccc2C12CCN(Cc1ccccc1F)CC2	-1	10	0	-9	.	.
c1ccc(CNc2nc(-c3ccccn3)nnc2-c2ccccc2)cc1	0	3	-1	106*	101*	100*

Assay outcomes as filed in PubChem BioAssay.
